Measurements taken from the supplement of paper PMC5499739.
The full ranking holds about 16,000 sequences; the median of “Z-score” is about -0.37, and the highest 2% start at about 3.1. Shown is part of a subset that was picked to be rich in the highest values.

system: RBM10 RRM1-ZnF-RRM2 (GST-tagged construct); assay: RNAcompete 7-mer binding Z-score; higher = stronger binding preference
Description: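 RNAcompete: 20 pmol GST-tagged RBM10 RNA-binding constructs were incubated with a designed RNA pool of about 241,000 sequences up to 41 nt (1.5 nmol) on glutathione beads for 30 min at 4 °C and washed. Bound RNAs were identified by microarray hybridisation. Each RNA 7-mer is scored by a one-sided Z-score of its enrichment, computed over probes that contain the 7-mer within longer pool sequences.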

Row | Sequence | RNAcompete 7-mer binding Z-score
1 | GUGACGA | 0.68
2 | UGUGGGC | 1.83
3 | AUAGUGG | 1.69
4 | GACGAGA | 0.691
5 | CACCCUG | -0.89
6 | GUGGAAC | 1.73
7 | GGUAUGG | 4.03
8 | CAGGUGA | 1.54
9 | UCUUUAA | -0.803
10 | AGGGAAC | 3.06
11 | CAAAGGA | 1.34
12 | UCGUAAG | -0.326
13 | UUUGCCG | -0.766
14 | UCAUACA | -0.464
15 | UAUGGGC | 1.64
16 | GUGAAGG | 3.69
17 | CGGCGGG | 1.97
18 | AUGGGCG | 3
19 | GGCCAUG | 0.181
20 | CGGGGUG | 3.36
21 | UGGGUUG | 2.56
22 | AUAGGAG | 2.27
23 | AAGGUGG | 4.32
24 | AUCUACU | -0.806

Row | Sequence | RNAcompete 7-mer binding Z-score
25 | GGAUAGA | 2.48
26 | UCACCAA | -0.65
27 | GUGGAAU | 2.34
28 | UUGGGUU | 2.05
29 | UGAGGGU | 3.92
30 | AGUAUUG | 0.024
31 | AAGAGGU | 1.66
32 | UAAGCCA | -0.712
33 | UGUGACC | -0.176
34 | AGUGGGU | 3.35
35 | CGAGGAU | 1.1
36 | AAAGCCU | -0.734
37 | GUGGAAG | 3.47
38 | GUGCUAG | 0.268
39 | CGGUGGU | 1.62
40 | ACUUGGU | -0.267
41 | GUAGGAG | 3.78
42 | UCGGGUA | 1.57
43 | GGAGGUA | 3.82
44 | CACAAGA | -0.391
45 | CUGAGGG | 1.53
46 | CGCCUCA | -0.748
47 | GAAUGGC | 1.68
48 | GGGAGGC | 3.2

Row | Sequence | RNAcompete 7-mer binding Z-score
49 | CGGGUAG | 2.23
50 | GAUCGCG | -0.0925
51 | GGGGAAU | 3.13
52 | UGUCAGA | -0.402
53 | CCGGGGG | 1.4
54 | CGGGUGG | 3.24
55 | CGGAGGC | 1.24
56 | ACCUCUG | -0.814
57 | CCAGGGG | 1.43
58 | GGGGGGA | 2.69
59 | UAGGGAA | 3.46
60 | GUAUUGA | -0.107
61 | AUAAUGG | 1.84
62 | ACUAUAU | -0.544
63 | GUCCUGC | -0.606
64 | GAGAAGG | 4.54
65 | UAAGGUU | 1.74
66 | AAUGGUC | 0.822
67 | UGGGGGU | 3.25
68 | AGGGGAG | 2.52
69 | ACGUAAU | -0.417
70 | CGAAAGG | 1.98
71 | AGAGGCA | 0.421
72 | CGCGAAC | -0.435

Row | Sequence | RNAcompete 7-mer binding Z-score
73 | UCUCGGA | -0.329
74 | UGAAAGG | 2.76
75 | AGGGUGU | 3.03
76 | ACGCAAC | -0.479
77 | CGUGGUG | 1.44
78 | GGGGUGA | 3.52
79 | CUUAGCU | -0.832
80 | GGGUAGU | 3.17
81 | AGGAAGU | 1.21
82 | AUAGGCG | 1.16
83 | GGGUGGG | 4.11
84 | GCCGGGG | 1.4
85 | UUGAGGC | 0.341
86 | UGUACUU | -0.715
87 | AAGGAAG | 4.04
88 | AGAAAAU | 0.0859
89 | GGGUCUG | 0.993
90 | CGAUGUU | -0.657
91 | GGGAUAA | 3.36
92 | AACAGGC | 1.62
93 | UUACAUU | -0.686
94 | GGCCGGU | 0.279
95 | UUAGGGU | 3.02
96 | AGGUGGA | 3

Row | Sequence | RNAcompete 7-mer binding Z-score
97 | CUAGGAG | 0.534
98 | AUGGUGC | 0.789
99 | GGCAAAG | 1.95
100 | CCGGGUA | 0.814
101 | GUGGGGG | 4.18
102 | AUGCUAU | -0.65
103 | AGAAUGU | 0.184
104 | GGGUGCG | 2.85
105 | CGUGGAA | 1.29
106 | GUAGGGU | 4.48
107 | UGAUCCA | -0.515
108 | AAUGCGA | 0.286
109 | CGAGGUU | 0.727
110 | CGAUUGG | 0.825
111 | AGUAAGA | 0.541
112 | GAAAAGG | 4.73
113 | GAAUCUG | -0.632
114 | CAAGGAA | 1.77
115 | CGGGAAU | 1.31
116 | AGUUCAA | -0.311
117 | CCGUUUU | -1.01
